# From ChEMBL document CHEMBL3988442, “University of Dundee, Small-Polar-MMV Screening Library” (2021)
# Molecular target: T1, Methionyl-tRNA synthetase, putative (Leishmania donovani (strain BPK282A1)) (UniProt E9BF75)
# T1 sequence (whole entry): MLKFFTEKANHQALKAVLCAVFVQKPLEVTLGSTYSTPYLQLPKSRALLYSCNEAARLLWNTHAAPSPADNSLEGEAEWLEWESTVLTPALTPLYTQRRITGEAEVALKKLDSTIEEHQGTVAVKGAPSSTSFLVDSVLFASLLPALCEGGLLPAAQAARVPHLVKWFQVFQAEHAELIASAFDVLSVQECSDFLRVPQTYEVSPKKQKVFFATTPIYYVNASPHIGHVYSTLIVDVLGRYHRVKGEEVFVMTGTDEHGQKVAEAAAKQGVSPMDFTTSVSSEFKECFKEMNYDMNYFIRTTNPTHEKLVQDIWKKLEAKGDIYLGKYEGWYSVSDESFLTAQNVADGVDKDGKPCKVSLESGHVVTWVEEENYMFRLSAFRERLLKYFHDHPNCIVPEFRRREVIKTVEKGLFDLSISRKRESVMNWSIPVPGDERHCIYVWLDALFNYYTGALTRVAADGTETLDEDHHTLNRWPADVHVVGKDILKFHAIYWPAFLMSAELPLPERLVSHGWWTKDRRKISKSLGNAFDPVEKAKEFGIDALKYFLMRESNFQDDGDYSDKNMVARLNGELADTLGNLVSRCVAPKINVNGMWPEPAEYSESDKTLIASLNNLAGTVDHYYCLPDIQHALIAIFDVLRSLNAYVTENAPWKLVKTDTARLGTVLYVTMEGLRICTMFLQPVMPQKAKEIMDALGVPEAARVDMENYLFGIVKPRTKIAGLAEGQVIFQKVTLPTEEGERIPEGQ
# Experiment: Leishmania donovani Methionine tRNA synthetase (LdMetRS):v7. Dose response assay
# Type: functional
# Design: conc 80 nM, time 150 minutes
smiles,measurement,setting,value
CCc1nc(N2CCCC(C)C2)c2c3c(sc2n1)CCC3 (stereo not given),PXC50,"BOTTOM 6.332749468, HILLSLOPE 1.241583482, MAX_EFFECT 50.25125628, TOP 77.91036355",4.17
same,PXC50,MAX_EFFECT 49.87714988,< 4
Cc1sc2nc(C(F)(F)F)nc(N3CCC(NS(C)(=O)=O)CC3)c2c1C,PXC50,MAX_EFFECT 0.0,< 4
same,PXC50,MAX_EFFECT 1.305483029,< 4
CS(=O)(=O)Nc1cccc2c(=O)cc(C(=O)NCC3(O)CCCCC3)oc12,PXC50,MAX_EFFECT 2.53968254,< 4
same,PXC50,MAX_EFFECT 4.743083004,< 4
Cc1c(C(=O)NC2CCCC2)ccc2ccc(N3CCN(S(C)(=O)=O)CC3)n12,PXC50,MAX_EFFECT 3.645833333,< 4
same,PXC50,MAX_EFFECT 10.0877193,< 4
COCc1nc(N(C)CC(=O)N(C)C)c2c(-c3ccccc3)csc2n1,PXC50,MAX_EFFECT 3.778337531,< 4
same,PXC50,MAX_EFFECT 3.816793893,< 4
O=C(NCC1(O)CCC(F)(F)CC1)c1cc(=O)c2cc(F)cc(O)c2o1,PXC50,MAX_EFFECT 4.030710173,< 4
same,PXC50,MAX_EFFECT 10.04784689,< 4
COc1cccc(-c2cc(C(F)(F)F)nc(N(C)C)n2)c1,PXC50,MAX_EFFECT 5.18134715,< 4
same,PXC50,MAX_EFFECT 6.914893617,< 4
O=C(NCC1CCCCC1)c1cc(=O)c2ccc(F)c(O)c2o1,PXC50,MAX_EFFECT 5.182341651,< 4
same,PXC50,MAX_EFFECT -0.4784689,< 4
Fc1cccc(OC[C@@H]2CNCCO2)c1Oc1ccc(Cl)cc1,PXC50,MAX_EFFECT 6.609808102,< 4
same,PXC50,MAX_EFFECT 8.902691511,< 4
CNC(=O)CN(C)c1nc(-c2cccs2)nc2sc(C)c(C)c12,PXC50,MAX_EFFECT 6.801007557,< 4
same,PXC50,MAX_EFFECT 6.870229008,< 4
Cc1nn(C)cc1-c1cc(C(F)(F)F)nc(NC2CCCCC2)n1,PXC50,MAX_EFFECT 7.049608355,< 4
same,PXC50,MAX_EFFECT 12.01044386,< 4
CC(O)c1ccc(Cl)cc1Cl (stereo not given),PXC50,MAX_EFFECT 7.559395248,< 3
same,PXC50,MAX_EFFECT 15.39923954,< 3
CS(=O)(=O)N1CCN(c2ccc3cnc(C(=O)NC4CCCC4)cn23)CC1,PXC50,MAX_EFFECT 8.333333333,< 4
same,PXC50,MAX_EFFECT 13.54166667,< 4
CCc1nc(NCCCN(C)C)c2cc(CC)sc2n1,PXC50,MAX_EFFECT 9.547738693,< 4
same,PXC50,MAX_EFFECT 12.53071253,< 4
CC(=O)NCCNc1nc(-c2cccnc2)nc2sc(C)c(C)c12,PXC50,MAX_EFFECT 9.574468085,< 4
same,PXC50,MAX_EFFECT 10.3626943,< 4
CC(C)C[C@H](N)COc1ccccc1-c1ccno1,PXC50,MAX_EFFECT 9.594882729,< 4
same,PXC50,MAX_EFFECT 10.97308489,< 4
CCc1nc(N2CCCC2C(=O)O)c2c3c(sc2n1)CCC3 (stereo not given),PXC50,MAX_EFFECT 9.836065574,< 4
same,PXC50,MAX_EFFECT 11.76470588,< 4
CCc1cc2c(NCCCN(C)C)nc(-c3ccccc3)nc2s1,PXC50,MAX_EFFECT 10.07371007,< 4
same,PXC50,MAX_EFFECT 10.55276382,< 4
Clc1cc(Cl)c2c(c1)NCCC2,PXC50,MAX_EFFECT 10.1511879,< 3
same,PXC50,MAX_EFFECT 15.01901141,< 3
CCOCCN(CCOCC)c1nc(C)nc2sccc12,PXC50,MAX_EFFECT 12.27154047,< 4
same,PXC50,MAX_EFFECT 15.66579634,< 4
Fc1cccc(OCc2cnc[nH]2)c1Oc1ccc(Cl)cc1,PXC50,MAX_EFFECT 12.57995736,< 4
same,PXC50,MAX_EFFECT 14.69979296,< 4
CCOC(=O)N1CCN(c2nc(C)nc3sc4c(c23)CCCC4)CC1,PXC50,MAX_EFFECT 14.58333333,< 4
same,PXC50,MAX_EFFECT 16.22807018,< 4
Nc1noc2ccc(-c3cnc4ccc(NCc5ccncc5)nn34)cc12,PXC50,MAX_EFFECT 14.75826972,< 4
same,PXC50,MAX_EFFECT 25.87719298,< 4
CC(=O)N1CCN(c2ccc3ncc(-c4ccc5onc(N)c5c4)n3n2)CC1,PXC50,MAX_EFFECT 15.77608142,< 4
same,PXC50,MAX_EFFECT 16.66666667,< 4
Cc1cc2c(NC3CCCCC3)nc(-c3cccnc3)nc2s1,PXC50,MAX_EFFECT 17.08542714,< 4
same,PXC50,MAX_EFFECT 19.41031941,< 4
Cn1ncc2c(OCCO)nc(Nc3ccc(F)c(F)c3)nc21,PXC50,MAX_EFFECT 18.30188679,< 4
same,PXC50,MAX_EFFECT 21.91780822,< 4
Cc1nnc(NCC2(c3ccccc3)CCC2)c(C#N)c1C,PXC50,MAX_EFFECT 19.71830986,< 4
same,PXC50,MAX_EFFECT 20.92592593,< 4
Cc1nc(NCc2cccnc2)c2c3c(sc2n1)CC(C)CC3 (stereo not given),PXC50,MAX_EFFECT 20.10178117,< 4
same,PXC50,MAX_EFFECT 27.4559194,< 4
Cc1sc2nc(CCN)nc(N3CC(N4CCCCC4)C3)c2c1C,PXC50,MAX_EFFECT 21.14882507,< 4
same,PXC50,MAX_EFFECT 25.06527415,< 4
Cc1nc(N[C@@H](CC(C)C)C(=O)O)c2c3c(sc2n1)CCCC3,PXC50,MAX_EFFECT 23.93617021,< 4
same,PXC50,MAX_EFFECT 24.87046632,< 4
